From PubChem BioAssay come the findings set out here.

SMILES strings stand for the structures.

For the assay, the target named is Left-right determination factor 2 (Homo sapiens) (UniProt O00292). Briefly: small molecules binding LEFTY2 protein – biochemical, small-molecule microarray, 635 nm fluorescence scan, primary screen (AID 1110). The following applies: higher = more signal.
Sequence of Left-right determination factor 2 (Homo sapiens) (O00292 whole entry, looked up): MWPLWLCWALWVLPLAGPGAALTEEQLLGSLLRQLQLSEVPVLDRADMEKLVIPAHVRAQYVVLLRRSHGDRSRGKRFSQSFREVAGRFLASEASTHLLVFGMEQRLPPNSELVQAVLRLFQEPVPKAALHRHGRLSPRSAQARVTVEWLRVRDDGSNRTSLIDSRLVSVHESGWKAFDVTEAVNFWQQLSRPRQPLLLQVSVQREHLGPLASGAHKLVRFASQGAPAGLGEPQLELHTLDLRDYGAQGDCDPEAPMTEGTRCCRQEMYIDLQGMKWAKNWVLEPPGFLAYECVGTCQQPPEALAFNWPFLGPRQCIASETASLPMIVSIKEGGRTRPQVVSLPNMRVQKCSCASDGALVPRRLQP
With `COCCOC(=O)N1C(=O)[C@@]2(c3cc(C#CC4(O)CCCCCC4)ccc31)[C@H](C(=O)N1CCCCCCC1)[C@H]1C(=O)O[C@H](c3ccccc3)[C@H](c3ccccc3)N1[C@@H]2c1ccc(O)cc1`, the composite z-score turned out to be 0.333.
With `C=CCC(OC(C)=O)[C@@H]1[C@@H](N(Cc2cc3ccccc3o2)C(=O)Cc2ccc(F)cc2)c2cc(OCCCO)ccc2N1C(=O)c1ccc(-c2ccccc2)cc1` (stereo partly specified) the figure was -0.159; with `O=C(CS)NCCCCCNC(=O)[C@H]1C[C@H]2C(=O)N[C@@H](Cc3ccccc3)C(=O)N2[C@H]1c1ccc(O)cc1`, 0.406; with `CO[C@H]1COC(=O)CC=C[C@@H](C)COC(=O)[C@@H](C)NC(=O)CC=C[C@@H]1C`, 1.6.
Take `CCC(=O)[C@]12O[C@@]3([C@@H]4C(=O)OCC[C@@H]41)N(Cc1ccccc1)C(C)=C(C(=O)OC)[C@@H](c1ccccc1)N3C2=O`: the composite z-score was found to be 0.271.
For the compound `C[C@]1(C(=O)NCCN2CCOCC2)c2ccccc2C(=O)N(Cc2ccccc2)[C@H]1c1ccc(CO)cc1`, the composite z-score was -1.01.
In the case of `CC[C@H]1C2=C3C(CC[C@H]4C(OC)OC[C@](C)([C@@H]34)N(C(=O)OC(C)(C)C)C2)C(CO)C1CO` (stereo partly specified), the composite z-score stood at 0.221.
`O=C1c2ccccc2[C@@]2(Cc3ccccc3N(CC(F)(F)F)C2=O)[C@H](c2ccc(CO)cc2)N1C1CCCCC1` yielded a composite z-score of 0.542.
Compound `C=C(C(=O)CC[C@H](OC(=O)c1ccccc1-c1ccccc1C(=O)O)c1ccc(CO)o1)C(C)C` returned a composite z-score of 0.408.
With `CC1=C([C@H](O)CCc2ccccc2)[C@H](CO)[C@@H]2C(=O)N(Cc3ccccc3)C(=O)[C@@H]2C1` the figure was 0.334; with `O=C1O[C@H](c2ccccc2)[C@H](c2ccccc2)N2[C@H]1[C@@H](C(=O)NC[C@H](O)c1ccccc1)[C@]1(C(=O)Nc3ccc(C#CC4=CCCCC4)cc31)[C@H]2c1ccc(OCCO)cc1`, 0.377; with `COc1cc(Cc2cc3c(c(CCc4ccccc4)n2)[Si](C(C)C)(C(C)C)OC3)cc(OC)c1OC`, 0.131.
In the case of `CO[C@H]1O[C@H](CO)[C@@H](OC(=O)CCc2ccccc2)[C@@H]2OC(=O)[C@H](Cc3cccc(Br)c3)C/C=C/C[C@@H](Cc3cccc(Br)c3)C(=O)O[C@@H]12`, the composite z-score was -0.798.
`Cc1ccc(S[C@]2(C(=O)NCCCN(C)C)CC(=O)N(C3CCCCC3)[C@@H]2c2ccc(CO)cc2I)cc1` showed a composite z-score of -0.848.
`COC(=O)[C@@]1(Cc2ccccc2CN=[N+]=[N-])N=C(c2ccc(OCCCO)cc2)O[C@H]1c1ccccc1N=[N+]=[N-]` showed a composite z-score of -0.453.
On to `CO[C@@H]1COC(=O)[C@H](C)NC(=O)CC=C[C@@H](C)[C@H](OC)COC(=O)[C@H](C)NC(=O)CC=C[C@H]1C`, for which the composite z-score amounted to 0.787.
For `COCCOC(=O)N1C(=O)[C@@]2(c3cc(C#CCNC(N)=O)ccc31)[C@H](c1ccc(OCCO)cc1)N1[C@H](c3ccccc3)[C@H](c3ccccc3)OC(=O)[C@H]1[C@@H]2C(=O)Nc1nc2ccccc2s1`, the composite z-score was 1.24.
As for `C=CC[C@@]1(C(=O)N2CCOCC2)N=C(c2ccc(OCCCO)cc2)O[C@@H]1c1ccccc1`, the composite z-score was -0.464.
The compound `COc1cc2c(cc1OC)CN(C(=O)[C@H]1[C@@H]3C(=O)O[C@@H](c4ccccc4)[C@@H](c4ccccc4)N3[C@@H](c3ccc(O)cc3)[C@]13C(=O)Nc1ccc(C#CC4(O)CCCCCC4)cc13)CC2` showed a composite z-score of 1.36.
Turning to `O=C/C=C/c1ccccc1Cl`, the composite z-score is -0.524.
`C=CCC(OC(C)=O)[C@@H]1[C@@H](N(Cc2cccc3ccccc23)C(=O)Cc2ccc(F)cc2)c2cc(OCCCO)ccc2N1C(=O)Cc1ccc2ccccc2c1` (stereo partly specified) displayed a composite z-score of -0.368.
The value for `CC(=O)NCCCC[C@@H]1NC(=O)[C@@H]2C[C@H](C(=O)NCCCCCNC(=O)CS)[C@H](c3ccc(O)cc3)N2C1=O` was -0.293; that for `C[N+](C)(C)CCCCNC(=O)[C@@H]1C[C@@H]2C(=O)N3CCC[C@H]3C(=O)N2[C@@H]1c1cccc(OCCO)c1` was 1.14.
Regarding `O=C(NCC(O)CO)[C@]1(Cc2ccccc2)N=C(c2ccc(OCCCO)cc2)O[C@@H]1c1ccccc1` (stereo partly specified), the composite z-score was -1.48.
The compound `COC(=O)Cn1c(C(=O)N2CCCC2)cc2c1C[C@H]1CN(C(=O)c3ccccc3)[C@@](Cc3ccccc3)(C(=O)OC)[C@@H]21` gave a composite z-score of -0.0875.
With `CCOC(=O)[C@H]1C/C=C/C[C@H](C(=O)OCC)C(=O)O[C@H]2[C@@H](OC)O[C@H](CO)[C@@H](OC(=O)Nc3ccc(Br)cc3)[C@@H]2OC1=O` the figure was 0.561; with `CO[C@@H]1COC(=O)[C@@H]2CCCN2C(=O)CC=C[C@@H](C)[C@H](OC)COC(=O)[C@@H]2CCCN2C(=O)CC=C[C@H]1C`, 0.402.
`COCCOC(=O)N1C(=O)[C@@]2(c3cc(C#CCCO)ccc31)[C@H](c1ccc(O)cc1)N1[C@H](c3ccccc3)[C@H](c3ccccc3)OC(=O)[C@H]1[C@@H]2C(=O)Nc1nc2ccccc2s1` yielded a composite z-score of 0.704.
Consider `COc1cc2c(cc1OC)CN(C(=O)[C@@H]1[C@H]3C(=O)O[C@H](c4ccccc4)[C@H](c4ccccc4)N3[C@H](c3ccccc3OCCO)[C@@]13C(=O)Nc1ccccc13)CC2`, for which the composite z-score came out at 0.187.
With `COc1ccc([Si](C)(C)[C@H]2[C@H](CCO)O[C@@]3(C(=O)N(Cc4ccc(N5CCCCC5=O)cc4)c4ccccc43)[C@@H]2C)cc1` the figure was 0.139; with `CCCCO[C@H]1C[C@H]2C(Br)=C[C@@]1(CO)C(=O)[C@]21CO1`, 0.456; with `CCOC(=O)C[C@H]1[C@H](OC(=O)c2ccccc2-c2ccccc2)[C@@H](NC(=O)C2CCCCC2)c2cc(OCCCO)ccc2N1C(=O)c1ccccc1`, 1.13.
`CO[C@H]1COC(=O)[C@H](C)NC(=O)CC=C[C@@H](C)[C@H](NS(=O)(=O)c2ccc(C)cc2)COC(=O)[C@@H](OCc2ccccc2)C=C[C@@H]1C` came in with a composite z-score of 0.449.
The value for `CC(C)CNC(=O)[C@@]1(C)c2ccccc2C(=O)N(Cc2ccc(OC(F)(F)F)cc2)[C@H]1c1ccc(CO)cc1` was -1.22; that for `CC(C)C[C@@H]1NC(=O)[C@H]2C[C@@H](C(=O)NCCCCCC[N+](C)(C)C)[C@@H](c3ccc(O)cc3)N2C1=O` was -0.29; that for `C=CC[C@@]1(C(=O)NCC(O)CO)N=C(c2ccc(OCCCO)cc2)O[C@@H]1c1ccccc1CN=[N+]=[N-]` (stereo partly specified) was -1.44.
